Experiment [1] has as its target Androgen receptor (Homo sapiens) (UniProt P10275). Description: qHTS assay for small molecule agonists of androgen receptor signaling (AID 588515; active = well fitted curve in the direction sought with a large enough effect in the signal ratio, with a control signal flat; the % refers to the signal ratio; note: % is set by controls: 0 for no effect and ±100 for the full control effect). Conditions: AR-UAS-bla HEK293, beta-lactamase ratio, agonist 16 h; stronger effect = higher value. Summed up:
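Stimulation of an AR-responsive β-lactamase reporter in GripTite HEK293 cells was measured after 16 h compound exposure at 37 °C, via CCF4 fluorescence after 2 h RT. EC50 from Hill fits, normalized to R1881 at 30 nM.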
(In general: Quantitative high-throughput screening tests each substance at several concentrations.)

Experiment [2] shares this target. Description: qHTS assay for small molecule antagonists of androgen receptor signaling (AID 588516; active = well fitted curve in the direction sought with a large enough effect in the signal ratio, with a control signal flat, not every such curve was filed as active; the % refers to the signal ratio; note: % is set by controls: 0 for no effect and ±100 for the full control effect). Conditions: AR-UAS-bla HEK293, beta-lactamase ratio, antagonist mode, 16 h; series mostly up to 76.8 µM. Summed up: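 HEK293 AR-UAS-bla cells, 10% dialyzed FBS medium; cpd titration + R1881 10 nM final, 16 h 37 C; CCF4 2 h RT; FRET ratio; IC50/efficacy via Hill fit.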

The target in experiment [3] is Bile acid receptor (Homo sapiens) (UniProt Q96RI1). The experiment is described as follows: qHTS assay for small molecule antagonists of farnesoid X receptor signaling (AID 588526). Note: % is set by controls: 0 for no effect and ±100 for the full control effect. As to conditions: HEK293T FXR-UAS-bla, beta-lactamase ratio, antagonist mode; series mostly up to 76.7 µM. Summed up: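 Antagonist mode: titrated compounds tested against chenodeoxycholic acid stimulation (normalized to 50 uM CDCA and DMSO) in GeneBLAzer HEK293T cells for 16 h. Beta-lactamase read by CCF4 fluorescence; IC50 from Hill fits.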

The target is the same in experiment [4]. The experiment is described as follows: qHTS assay for small molecule agonists of farnesoid X receptor signaling (AID 588527).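 Note: 0% = vehicle basal and 100% = reference agonist.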 As to conditions: HEK293T FXR-UAS-bla, beta-lactamase ratio, 16 h; activation: stronger effect = higher value. The procedure, abridged: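 Agonist-mode beta-lactamase reporter in GeneBLAzer FXR-UAS-bla HEK293T cells, titration up to 92 uM, 16 h exposure at 37 C, CCF4 fluorescence. Response scaled to DMSO (0%) and 100 uM chenodeoxycholic acid (100%), then Hill-fitted for EC50 and efficacy.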

Experiment [5] concerns the target Peroxisome proliferator-activated receptor gamma (Homo sapiens) (UniProt P37231). Description: qHTS assay for small molecule antagonists of peroxisome proliferator-activated receptor gamma signaling (AID 588537; active = well fitted inhibition curve with a large enough effect in the signal ratio, with a control signal flat, not every such curve was filed as active; the % refers to the signal ratio;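 note: reporter cells co-stimulated with 50 nM rosiglitazone agonist during compound treatment; % of control where 0% means no effect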). As to conditions: HEK293 PPARg-UAS-bla, beta-lactamase ratio, antagonist mode; series mostly up to 76.8 µM. Summed up:
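Read-out: CCF4 fluorescence (ex 405, em 460/530 nm) after 2 h at RT. Cells were HEK293 carrying a UAS-bla reporter and treated 16 h at 37 C with compound plus rosiglitazone (50 nM final). Normalized to rosiglitazone and DMSO.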

The target in experiment [6] is Vitamin D3 receptor (Homo sapiens) (UniProt P11473). The experiment is described as follows: qHTS assay for small molecule antagonists of vitamin D receptor signaling (AID 588541).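 Note: receptor activated by calcitriol during compound treatment; % is set by controls: 0 for no effect and ±100 for the full control effect.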 Conditions: HEK293T VDR-UAS-bla, beta-lactamase ratio, antagonist mode; series mostly up to 76.7 µM. The procedure, abridged: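 VDR-UAS-bla HEK293T cells in 2% charcoal-stripped FBS were stimulated with 1-alpha,25-dihydroxyvitamin D3 (3 nM final) plus compound for 16 h at 37 C. The beta-lactamase CCF4 readout was normalized to 50 nM agonist and DMSO, and Hill fits gave IC50.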

Experiment [7] shares this target. Description: qHTS assay for small molecule agonists of vitamin D receptor signaling (AID 588543).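 Note: 0% = DMSO basal and 100% = reference agonist control.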 As to conditions: HEK293T VDR-UAS-bla, beta-lactamase ratio, 16 h; series mostly up to 76.8 µM. The procedure, abridged:
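β-lactamase reporter, VDR-UAS-bla HEK293T, agonist mode. Cells plated 5 h at 37 °C, compound titration 16 h at 37 °C, CCF4 dye 2 h RT, ratio 460/530 nm. Hill fit → EC50, efficacy vs 50 nM 1α,25-(OH)2D3.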

Experiment [8] in a line: qHTS assay for small molecule agonists of retinoid X receptor alpha signaling (AID 588544). Conditions: HEK293T RXRa-UAS-bla, beta-lactamase reporter, 18 h; 530 nm emission.
A short description of experiment [9]: qHTS assay for small molecule agonists of the antioxidant response element (ARE) signaling pathway (AID 651741; active = well fitted activation curve with a large enough effect in the signal ratio; the % refers to the signal ratio; note: potency is the fitted concentration of half-maximal effect; for activation: % of control where 0% means no effect). Conditions: HepG2 ARE-bla reporter, beta-lactamase FRET ratio, 16 h; series mostly up to 96 µM. Summed up:
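HepG2 ARE-bla reporter cells, 2,000/well; 5 h settle at 37 C/5% CO2; compound pin transfer (23 nL, DMSO); 16 h at 37 C; LiveBLAzer B/G FRET substrate, 2 h RT; fluorescence intensity read.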

Experiment [10] can be described thus: qHTS assay for small molecule activators of the nuclear factor-kappa B (NF-kB) signaling pathway (AID 651749; active = well fitted activation curve with a large enough effect in the signal ratio; the % refers to the signal ratio; note: % of control where 0% means no effect). Conditions: NF-kB-bla ME-180 cells, beta-lactamase FRET ratio, 16 h; activation: stronger effect = higher value. The procedure, abridged:
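NF-kB-bla ME-180 cells, 2,000/well; 23 nL compound or DMSO pinned; 16 hr, 37C/5% CO2; beta-lactamase FRET read-out.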

Experiment [11] in a line: qHTS assay for small molecule activators of the human pregnane X receptor (PXR) signaling pathway (AID 720659; call rule not given here; note: 0% is about no effect). Conditions: DPX-2 HepG2 CYP3A4-luciferase, 24 h; series mostly up to 92.3 µM.

Each structure is given as a SMILES string. Records with an inconclusive call do not appear. Active and inactive are the calls of the source. Unless noted, calls come from the whole dose curve.

Chain of Androgen receptor (Homo sapiens) (P10275 whole entry, looked up): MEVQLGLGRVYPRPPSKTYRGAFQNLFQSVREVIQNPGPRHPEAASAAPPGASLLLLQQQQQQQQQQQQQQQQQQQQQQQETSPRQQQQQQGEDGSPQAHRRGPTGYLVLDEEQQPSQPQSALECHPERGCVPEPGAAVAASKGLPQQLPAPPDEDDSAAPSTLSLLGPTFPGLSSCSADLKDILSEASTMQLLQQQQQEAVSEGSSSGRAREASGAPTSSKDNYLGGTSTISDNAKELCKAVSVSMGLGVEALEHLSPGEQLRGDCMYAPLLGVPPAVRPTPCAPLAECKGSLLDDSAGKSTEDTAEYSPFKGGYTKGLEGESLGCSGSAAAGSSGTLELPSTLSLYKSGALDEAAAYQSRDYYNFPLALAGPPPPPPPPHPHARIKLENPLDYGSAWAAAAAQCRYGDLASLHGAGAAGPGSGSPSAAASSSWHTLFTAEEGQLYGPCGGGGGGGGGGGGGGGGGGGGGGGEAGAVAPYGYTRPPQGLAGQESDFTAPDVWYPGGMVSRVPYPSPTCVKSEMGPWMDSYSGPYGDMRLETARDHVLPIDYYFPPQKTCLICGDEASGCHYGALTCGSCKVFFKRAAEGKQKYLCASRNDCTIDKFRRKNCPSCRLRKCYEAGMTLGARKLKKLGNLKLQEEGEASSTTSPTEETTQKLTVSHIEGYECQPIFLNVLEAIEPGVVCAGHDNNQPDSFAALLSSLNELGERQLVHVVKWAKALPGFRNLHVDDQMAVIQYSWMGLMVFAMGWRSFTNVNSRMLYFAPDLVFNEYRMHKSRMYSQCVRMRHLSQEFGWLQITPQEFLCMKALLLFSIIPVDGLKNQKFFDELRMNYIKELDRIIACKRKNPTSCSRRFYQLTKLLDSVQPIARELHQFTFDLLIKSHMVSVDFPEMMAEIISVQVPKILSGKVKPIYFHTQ
Chain of Vitamin D3 receptor (Homo sapiens) (P11473 whole entry, looked up): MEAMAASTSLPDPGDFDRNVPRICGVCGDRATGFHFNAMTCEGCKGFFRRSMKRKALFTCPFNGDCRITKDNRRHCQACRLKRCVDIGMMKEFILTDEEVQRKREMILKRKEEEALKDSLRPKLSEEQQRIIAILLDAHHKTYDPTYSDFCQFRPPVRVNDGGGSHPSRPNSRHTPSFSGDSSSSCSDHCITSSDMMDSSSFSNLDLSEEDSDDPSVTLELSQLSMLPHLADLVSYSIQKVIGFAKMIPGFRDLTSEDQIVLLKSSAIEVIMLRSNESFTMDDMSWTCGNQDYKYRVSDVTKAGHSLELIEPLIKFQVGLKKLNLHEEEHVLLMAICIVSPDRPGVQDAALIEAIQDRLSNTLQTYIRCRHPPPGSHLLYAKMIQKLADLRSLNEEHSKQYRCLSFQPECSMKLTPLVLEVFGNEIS
Chain of Bile acid receptor (Homo sapiens) (Q96RI1 whole entry, looked up): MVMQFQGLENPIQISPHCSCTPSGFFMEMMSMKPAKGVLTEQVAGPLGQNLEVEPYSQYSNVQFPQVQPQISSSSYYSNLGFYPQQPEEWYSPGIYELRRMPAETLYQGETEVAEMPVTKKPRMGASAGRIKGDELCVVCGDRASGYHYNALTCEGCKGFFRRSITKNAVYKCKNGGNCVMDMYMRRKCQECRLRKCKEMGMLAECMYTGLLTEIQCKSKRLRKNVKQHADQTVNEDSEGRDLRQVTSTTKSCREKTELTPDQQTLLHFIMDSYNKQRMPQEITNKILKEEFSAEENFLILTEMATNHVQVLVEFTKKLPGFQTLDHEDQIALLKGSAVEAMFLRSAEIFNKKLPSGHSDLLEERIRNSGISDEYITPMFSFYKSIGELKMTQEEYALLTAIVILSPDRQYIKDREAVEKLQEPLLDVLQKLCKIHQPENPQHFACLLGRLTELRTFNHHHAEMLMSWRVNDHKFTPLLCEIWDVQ
Chain of Peroxisome proliferator-activated receptor gamma (Homo sapiens) (P37231 whole entry, looked up): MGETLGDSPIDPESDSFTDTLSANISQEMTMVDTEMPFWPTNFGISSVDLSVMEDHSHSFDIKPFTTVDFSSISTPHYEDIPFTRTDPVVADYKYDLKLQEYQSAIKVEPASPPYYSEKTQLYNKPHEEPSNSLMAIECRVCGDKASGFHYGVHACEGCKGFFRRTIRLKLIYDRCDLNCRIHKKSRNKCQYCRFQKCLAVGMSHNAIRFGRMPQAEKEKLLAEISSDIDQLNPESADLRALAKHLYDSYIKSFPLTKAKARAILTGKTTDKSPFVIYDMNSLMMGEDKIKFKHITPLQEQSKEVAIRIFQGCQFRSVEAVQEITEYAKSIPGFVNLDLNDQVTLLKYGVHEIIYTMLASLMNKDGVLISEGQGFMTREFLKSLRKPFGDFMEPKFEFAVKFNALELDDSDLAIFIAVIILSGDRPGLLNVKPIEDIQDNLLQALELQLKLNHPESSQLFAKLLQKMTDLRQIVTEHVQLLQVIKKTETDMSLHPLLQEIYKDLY

As for `CCOP(=O)(OCC)OP(=O)(OCC)OCC`, the activation in [1] was 5.85% (inactive); in [4], 2.91% (inactive); in experiment [10], -0.353% (inactive). Also, the Potency entry in experiment [2], in experiment [3], in [5], in [6] and in [9] was “inactive” in each case. Besides, in experiment [7], the outcome was inactive. Further, in [8], the max response is -12.7%.

As for `O=CNC(N1CCN(C(NC=O)C(Cl)(Cl)Cl)CC1)C(Cl)(Cl)Cl` (stereo unspecified), the values for the activation in experiment [1] and in experiment [10] were 14.6% (inactive) and -2.29% (inactive), respectively. The Potency result in [5] and in [6] was “inactive” throughout. In experiment [7], the result was inactive.

On to `CCOC(=O)COc1cc(-c2nn(C)c(OC(F)F)c2Cl)c(F)cc1Cl`, for which the Potency result in experiment [2] and in experiment [6] was “inactive” each time. The max response in experiment [8] was determined as 3.77%. Besides, the Potency in experiment [9] was 17.2 µM (active).

Turning to `CC(C)=C[C@@H]1[C@@H](C(=O)OCN2C(=O)C3=C(CCCC3)C2=O)C1(C)C`, in experiment [1], the activation is 0.858% (inactive). Besides, the Potency entry in experiment [6] is “inactive”. The Potency in [9] is 54.5 µM (active).

In the case of `CCCCCCCCCCCCC1=C(OC(C)=O)C(=O)c2ccccc2C1=O`, the activation in experiment [1] is -4.72% (inactive); in experiment [4], -0.713% (inactive). In addition, the result in experiment [7] and in [11] was inactive.

The values above are taken from PubChem BioAssay (NCATS).
